# FBPA Giardia inh: Giardia lamblia aldolase inhibition; Potency, µM (highest dose often 59.6 µM), for inactives: top-dose activity, negative = inhibition, actives largely listed as inhibitors; purified Giardia FBPA; A8B2U2; 290,000 tested, 0.71% active; AID 2451; further: potency means the concentration at half of the fitted maximal effect; on the % scale 0 is the no-effect control and ±100 the full control effect; nearly all actives have a fitted effect of over 55% in size
# Target sequence (A8B2U2 whole entry, looked up): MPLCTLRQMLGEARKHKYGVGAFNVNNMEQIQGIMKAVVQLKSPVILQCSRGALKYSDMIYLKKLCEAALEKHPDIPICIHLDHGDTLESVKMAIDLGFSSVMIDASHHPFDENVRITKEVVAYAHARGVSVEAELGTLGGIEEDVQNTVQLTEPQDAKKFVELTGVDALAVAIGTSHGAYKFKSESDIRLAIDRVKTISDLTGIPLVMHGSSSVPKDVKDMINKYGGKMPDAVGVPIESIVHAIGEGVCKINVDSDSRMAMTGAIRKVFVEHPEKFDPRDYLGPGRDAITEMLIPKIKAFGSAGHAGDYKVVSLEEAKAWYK
#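 Giardia FBPA (40 nM reagent) was preincubated 10 min at RT with compound (up to 57.5 uM final), then substrate plus GAPDH/TPI/NAD/arsenate coupling system with diaphorase/resazurin was added; resorufin fluorescence (525/598 nm) was read after 20 min.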
# Shiga inhibitor: inhibitors of Shiga toxin in Vero cells | AID 2315 | inhibition, % at 38.7 µM | 290,000 tested, 9.2% active | Vero cells, Shiga toxin protein synthesis inhibition reporter; in the data active means inhibition mostly above about 28%, no sharp cut-off; inactive means mostly below about 43%; further: 0% is about no effect
# LmPK inh: inhibitors of Leishmania mexicana pyruvate kinase; purified LmPK, Kinase-Glo ATP luminescence, 1 h; Potency, µM (highest dose often 57.5 µM), for inactives: top-dose activity change, negative = inhibition, usual class: inhibitors; 290,000 tested, 0.37% active; further: potency means the concentration at half of the fitted maximal effect; on the % scale 0 is the no-effect control and ±100 the full control effect
#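 Kinase-Glo luminescence read after 1 h RT reaction of 0.1 nM LmPK with 0.5 mM PEP and 0.1 mM ADP. Activity scaled between uninhibited and enzyme-free controls.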
# Tb PYK inh: T. brucei pyruvate kinase inhibition; 410,000 tested, 0.12% active; TbPYK enzyme, Kinase-Glo Plus ATP luminescence, 45 min; Potency, µM (titrated, usually from 76.8 µM), without a hit: at the highest dose activity, negative = inhibition, actives largely listed as inhibitors; AID 624173; Q57TT1; further: potency means the concentration at half of the fitted maximal effect; on the % scale 0 is the no-effect control and ±100 the full control effect; nearly all actives have a fitted effect of over 50% in size
#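 Readout: single end-point luminescence (Kinase-Glo Plus, 10 min). Reaction conditions were TbPYK/substrate plus 130 uM ADP, 45 min at RT, pH 7.2 TEA buffer. No-enzyme wells served as controls, and data were normalized before concentration-response fitting.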
# Cycloheximide cs: counter-screen for Shiga toxin inhibitors: cycloheximide protein synthesis inhibition; cell reporter, cycloheximide protein synthesis inhibition counterscreen; max response, %; 300,000 tested, 12% active; in the data active means max response mostly above about 13%, no sharp cut-off; inactive means mostly below about 14%; further: read at 38.3 µM for the half of the compounds with a filed dose; 0% is about no effect
# Sm TGR block: inhibitors of Schistosoma mansoni thioredoxin glutathione reductase; Q962Y6; purified TGR, DTNB reduction, TNB absorbance 405 nm; Potency, µM (highest dose often 114 µM), for the others: at the highest dose activity change, negative = inhibition, hits mostly inhibitors; 360,000 tested, 3% active; AID 485364; further: potency means the concentration at half of the fitted maximal effect; on the % scale 0 is the no-effect control and ±100 the full control effect; nearly all actives have a fitted effect of over 60% in size
#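 TGR 20 nM + NADPH 100 uM (dispensed conc.), cpd preinc 15 min RT; start with NADPH (500 uM addition) then DTNB (15 mM addition). Kinetic TNB absorbance, 405 nm filter. Four-parameter Hill fit across titration.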
# Numbers without * were called inactive; ? = inconclusive; . = no result shown; [ ] = remark or other dose. This is one part of a sample in which hits are shown more often than they occur. Unless noted, the call rests on the fitted dose curve; in most records, active means well fitted curve in the direction sought with a large enough effect; inconclusive means small, poorly fitted or top-dose-only effect, or another doubt; inactive means no such curve, though single readings can be large; an effect the other way counts as inactive or inconclusive.
SMILES,FBPA Giardia inh,Shiga inhibitor,LmPK inh,Tb PYK inh,Cycloheximide cs,Sm TGR block
COc1cc([C@@H]2c3cc4c(cc3[C@@H](O[C@@H]3O[C@H]5CO[C@@H](C)O[C@@H]5[C@@H](O)[C@H]3O)[C@@H]3COC(=O)[C@@H]23)OCO4)cc(OC)c1O,9%,.,.,.,.,.
COc1cccc(CN(C)Cc2nc(C3CC3)no2)c1,3%,-1,-1%,3%,-1,5%
O=S(=O)(c1cnc(Cl)c(Cl)c1)N1CCc2ccccc21,-18%,-3,3%,3%,-1,4µM*
COc1c2ccoc2nc2c(OC)c(O[C@@H]3O[C@H](C)[C@@H](O)[C@@H](O)[C@H]3O)ccc12,0%,.,.,.,.,.
O=c1oc(Nc2ccccc2Cl)nc2ccccc12,-7%,31,-1%,-3%,23*,.
CCOc1ccc(-n2c(-c3ccoc3)nc3ccccc3c2=O)cc1,0%,10,10%,-3%,-1,5%
COc1ccc(CNC(=O)CSc2nc(SC)ns2)cc1,5%,10,0%,1%,6,-29%
CCOc1ccccc1NC(=O)CSc1nnc(-c2ccco2)n1Cc1ccco1,8%,9,1%,1%,5,50µM*
CC(=O)N1CCN(C(=S)c2ccc(N(C)C)cc2)CC1,6%,-10,0%,-7%,10,22%
Cc1ccc(NC(=O)C2CCN(S(=O)(=O)c3ccc(C(C)(C)C)cc3)CC2)cc1S(=O)(=O)N1CCOCC1,.,.,.,28%,.,.
Cc1ccc(Cn2c(C(=O)O)c(CNC3CCCCC3)c3ccc(C)cc32)cc1,.,.,.,0%,.,0%
COc1cc(NC(=O)c2cccc3c2C(=O)N(C2CCCCC2)C3)cc(OC)c1OC,.,-7,-5%,3%,6,-3%
CC(=O)c1cccc(NC(=O)C(C)OC(=O)c2cccc(-n3cnnn3)c2)c1 (configuration not stated),.,.,.,2%,.,-1%
N#Cc1cccc(NC(=O)N2CCCC3(CCN(C(=O)c4csnn4)CC3)C2)c1,0%,.,.,-4%,.,.
O=C(N1CCOCC1)C1(S(=O)(=O)c2ccccc2)CC=CC1,6%,-1,-4%,1%,-3,-7%
CCOc1ccc(C)cc1-n1nc2ccccc2n1,5%,19,-3%,4%,20*,12%
O=[N+]([O-])c1ccccc1N/N=C/c1ccc2c(c1)OCO2,3%,68*,?,-21%,40*,.
COc1ccc(NC(=O)c2cc([N+](=O)[O-])ccc2O)cc1,-22%,-21,13µM*,?,-5,0%
CC(=O)NCCNC(=O)c1ccc(CSc2ccc(Cl)cc2)cc1,7%,94*,0%,2%,37*,-1%
CC(NC(=O)c1ccc([N+](=O)[O-])cc1Cl)C1CC2CCC1C2 (configuration not stated),1%,43,-6%,2%,14*,-24%
O=C(NCc1ccccc1)c1c[nH]c2cc3c(cc2c1=O)OCCO3,4%,30*,5%,0%,37*,5%
CCOc1ccc(C(=O)OCC(=O)N2CCCC2)cc1,1%,59*,-2%,-5%,27*,-3%
CC(C)c1ccccc1NC(=O)Cn1cnc2c1c(=O)n(C)c(=O)n2C,.,.,.,-8%,.,-2%
O=C(NC(=O)c1ccc(Cl)cc1)Nc1ccc(-c2cnco2)cc1,2%,-9,1%,.,-1,-4%
Cc1cc(C(=O)COC(=O)c2nccnc2N)c(C)n1C,-13%,103*,-10%,5%,42*,-27%
SMILES,FBPA Giardia inh,Shiga inhibitor,LmPK inh,Tb PYK inh,Cycloheximide cs,Sm TGR block
O=c1c(O)c(-c2ccc3c(c2)OCO3)oc2ccccc12,-22%,22,5%,2%,34*,2%
CCSc1nc2ccccc2n1CCOc1ccccc1,0%,48*,0%,2%,21*,0%
COc1cc(NCCCCC(C)N)c2nccc(C)c2c1 (configuration not stated),.,.,.,-2%,.,.
CCCc1cc(=O)oc2cc(OCC(=O)Nc3cc(C)on3)ccc12,3%,-1,0%,-9%,1,0%
Cn1c(=O)cc(OCCCC(=O)N2CCC3(CC2)OCCO3)c2ccccc21,-1%,-12,-1%,-18%,1,?
COc1ccc(SCC(Cc2ccccc2)N2CCN(CC(C)C)CCC2=O)cc1 (configuration not stated),-3%,53*,.,.,30*,.
Cc1ccc(Cn2c(CNS(=O)(=O)c3ccc(C(C)(C)C)cc3)nc3cccnc32)cc1,.,.,.,0%,.,-4%
O=C(OCc1ccc([N+](=O)[O-])cc1)c1cc2ccccc2oc1=O,.,.,.,1%,.,.
C/C(CC(=O)Nc1ccc(Cl)cc1Cl)=N\NC(=O)c1ccco1,-4%,116*,1%,4%,37*,-18%
COc1ccc(NC(=S)NCc2ccc3c(c2)OCO3)cc1,-3%,25,11%,-4%,15,-24%
C=CCn1c(C)cc(C(=O)CSc2nc3ccccc3[nH]2)c1C,-4%,69*,-11%,-10%,34*,0%
COC[C@H]1OC(=O)c2coc3c2[C@@]1(C)C1=C(C3=O)[C@H]2CCC(=O)[C@@]2(C)C[C@H]1OC(C)=O,-19%,.,.,.,.,.
CCS(=O)(=O)NCCc1csc(-c2ccccc2)n1,7%,71*,-7%,0%,57*,-3%
NCCSC1CC(=O)N(c2ccc(Cl)c(Cl)c2)C1=O (configuration not stated),-11%,36,-1%,5%,16*,63µM*
O=C(c1ccc(Cl)cc1)N1CCC(C(=O)N2CCCc3ccccc32)CC1,.,-13,-3%,-8%,1,-7%
Cn1c(SCC(=O)N2CCCc3ccccc32)ncc(C(=O)Nc2ccc(Cl)cc2)c1=O,.,.,.,4%,.,-3%
COc1ccc(N2CSC3=C(C#N)C(c4cc(OC)ccc4OC)CC(=O)N3C2)c(OC)c1 (configuration not stated),1.6µM*,-6,2%,7.9µM*,2,?
NC(=O)c1c[nH]c2ccccc12,7%,6,4%,-9%,10,1%

# Screens: PubChem, National Center for Advancing Translational Sciences (NCATS)
